Test [1] deals with Human papillomavirus type 1a protein E7 (residues 44-93). Put plainly: HPV1a E7 fragment binders on microarrays, primary screen, biochemical, small-molecule microarray, residues 44-93, 635 nm fluorescence (AID 1108).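 Further: E7 fragment applied at 1 µg/mL in TBST for 1 h at 4 C; score combines spot fluorescence with its signal to noise ratio.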 Particulars: small-molecule microarray binding, fluorescence 635 nm; higher = more signal.
A short description of test [2]: modulators of HCV replicon luciferase signal, primary screen, HCV replication inhibitor project, Huh7 cells, luciferase reporter (AID 1109).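 Further: huh7 hepatoma cells harbouring a luciferase neomycin HCV replicon reporter; luciferase luminescence as measure of HCV replicon replication; test concentration not given here.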 Particulars: 48 h, higher = more signal. In general terms: In antiviral work, replicon cells carry a viral genome segment that copies itself.
The target of test [3] is Left-right determination factor 2 (Homo sapiens) (UniProt O00292). Put plainly: LEFTY2 binders on small-molecule microarrays, primary screen, biochemical, small-molecule microarray, 635 nm fluorescence scan (AID 1110). Particulars: LEFTY2 binding, higher = more signal.
Test [4] has as its target Calmodulin-1 (Homo sapiens) (UniProt P0DP23). Kind of test: CALM1 binders on microarrays, EGTA buffer, profiling panel, biochemical, small-molecule microarray, Cy5-labelled CALM1 (AID 1111).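 Further: labelled calmodulin applied in Tris saline Tween buffer holding calcium plus EGTA and DTT.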 As to conditions: Cy5-CALM1 binding fluorescence, higher = more signal.
Test [5] has the same target. Put plainly: calcium-bound CALM1 binders on microarrays, profiling panel, artefact control for SMM control-protein annotation, biochemical, small-molecule microarray, Cy5-labelled CALM1, plus calcium (AID 1112).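 Further: score merges spot fluorescence with signal to noise from triplicate slides.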 As to conditions: Cy5-CALM1 binding fluorescence, higher = more signal.
Test [6] in a line: small-molecule microarray binders of probe aWnt5a, primary screen, biochemical, biotinylated probe, 635/667 nm fluorescence (AID 1113).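 Further: score merges 667 nm fluorescence intensity with signal-to-noise per printed feature.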 As to conditions: higher = more signal.
A short description of test [7]: small-molecule microarray binders of probe aShh, primary screen, biochemical, biotinylated probe, 635/667 nm fluorescence (AID 1114).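 Further: probe is biotin-labelled aShh protein from a stem cell growth factor screen; measures binding of labelled protein to compounds printed on the slide; score merges feature fluorescence at 667 nm with signal-to-noise.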 As to conditions: higher = more signal.
Test [8] in a line: small-molecule microarray binders of probe aNog, primary screen, biochemical, biotinylated probe, 635/667 nm fluorescence (AID 1115).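 Further: probe is biotinylated aNog protein used at 0.15 µg/mL for 1 h at 4 C; z-score combines 667 nm fluorescence of each spot with its signal to noise.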 Particulars: higher = more signal.
Test [9] deals with Torsin-1A-interacting protein 1 (Homo sapiens) (UniProt Q5JTV8). Kind of test: LAP1 binders from COS7 cell lysate, primary screen, small-molecule microarray, 635/667 nm fluorescence (AID 1116). Particulars: COS7-hLAP1 lysate binding, 635 nm fluorescence, higher = more signal.
Test [10] concerns the target Alpha-bungarotoxin (Bungarus multicinctus) (UniProt P60615). Kind of test: alpha-bungarotoxin binders on microarray, profiling panel, artefact control for SMM control protein annotation, biochemical, small-molecule microarray, Alexa647 label, 635/667 nm fluorescence (AID 1117). Particulars: alpha-BTX-A647 binding fluorescence, higher = more signal.
The next test has as its target Albumin (Bos taurus) (UniProt P02769). Put plainly: bovine serum albumin binders on microarray, profiling panel, artefact control for SMM control protein annotation, biochemical, small-molecule microarray, Alexa647 label, 635/667 nm fluorescence (AID 1118).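 Further: score merges 667 nm emission intensity and signal-to-noise per printed compound spot.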 Particulars: BSA-A647 binding, fluorescence 635 nm, higher = more signal.
The nature of test [11]: small-molecule microarray binders of probe aXIP, primary screen, biochemical, NeuroSMM set, 635/667 nm fluorescence (AID 1119).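 Further: probe is the protein aXip251-270 applied at 1 µg/mL to compound-printed slides; binding of probe to printed compounds measured as 667 nm fluorescence plus signal to noise.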 Particulars: higher = more signal, called active from +8 up or from −8 down.
Test [12] in a line: small-molecule binders of probe aNOTCH3, primary screen, biochemical, small-molecule microarray, 635/667 nm fluorescence (AID 1120).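 Further: probe is a biotin-tagged antibody raised against NOTCH3 rather than NOTCH3 protein; score merges spot fluorescence near 667 nm with spot signal to noise.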 As to conditions: higher = more signal.
A short description of test [13]: small-molecule binders of probe aNOTCH2, primary screen, biochemical, small-molecule microarray, 635/667 nm fluorescence (AID 1121).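 Further: score merges feature fluorescence read at 667 nm with its signal to noise.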 Particulars: higher = more signal.
The target of test [14] is Carbonic anhydrase 2 (Homo sapiens) (UniProt P00918). Put plainly: CAII small-molecule binders, profiling panel, biochemical, small-molecule microarray, Alexa647-labelled CAII (AID 1122). Particulars: CAII-A647 binding fluorescence, higher = more signal.
Test [15] can be described thus: COS7 lysate on small-molecule microarray, probe aHis, 635 nm (AID 1123).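 Further: z-score combines 667nm fluorescence intensity with signal-to-noise per printed compound spot.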 As to conditions: COS7 cell lysate, fluorescence, higher = more signal.
Test [16] can be described thus: compound binding in COS7 lysate, probe aLAP1, primary screen, cell lysate, small-molecule microarray (AID 1124).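 Further: lysate comes from COS7 cells expressing LAP1 and is applied at 0.3 µg/mL; score merges spot fluorescence near 667 nm with signal-to-noise over triplicate slides.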 Particulars: probe aLAP1, fluorescence, higher = more signal.
The test system of the next test is Sam68 (KHDRBS1). Put plainly: Sam68 small-molecule binders, primary screen, biochemical, small-molecule microarray, 635 nm fluorescence (AID 1125).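 Further: score merges 667 nm channel intensity with signal to noise over triplicate slides.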 Particulars: small-molecule microarray binding, higher = more signal.
The subject of test [17] is Chordin-like protein 2 (CHRDL2). Kind of test: CHRDL2 small-molecule binders, primary screen, biochemical, small-molecule microarray, 635 nm fluorescence (AID 1126).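 Further: printed compound slides probed with Chrdl2 protein at 4 µg/mL for 1 h at 4 C; score merges 667 nm emission intensity with signal to noise over three replicate slides.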 Particulars: small-molecule microarray binding, fluorescence 635 nm; higher = more signal.
Test [18] has as its target Concanavalin-A (Canavalia ensiformis) (UniProt P02866). Put plainly: ConA small-molecule binders, primary screen, artefact control for SMM control protein annotation, biochemical, small-molecule microarray, Alexa647 label, 635 nm (AID 1127).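 Further: z combines 667 nm emission intensity with signal-to-noise across three replicate slides.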 As to conditions: ConA-A647 binding fluorescence, higher = more signal.

Calls of active or inactive are those of the source.

Chain of Torsin-1A-interacting protein 1 (Homo sapiens) (Q5JTV8 whole entry, looked up): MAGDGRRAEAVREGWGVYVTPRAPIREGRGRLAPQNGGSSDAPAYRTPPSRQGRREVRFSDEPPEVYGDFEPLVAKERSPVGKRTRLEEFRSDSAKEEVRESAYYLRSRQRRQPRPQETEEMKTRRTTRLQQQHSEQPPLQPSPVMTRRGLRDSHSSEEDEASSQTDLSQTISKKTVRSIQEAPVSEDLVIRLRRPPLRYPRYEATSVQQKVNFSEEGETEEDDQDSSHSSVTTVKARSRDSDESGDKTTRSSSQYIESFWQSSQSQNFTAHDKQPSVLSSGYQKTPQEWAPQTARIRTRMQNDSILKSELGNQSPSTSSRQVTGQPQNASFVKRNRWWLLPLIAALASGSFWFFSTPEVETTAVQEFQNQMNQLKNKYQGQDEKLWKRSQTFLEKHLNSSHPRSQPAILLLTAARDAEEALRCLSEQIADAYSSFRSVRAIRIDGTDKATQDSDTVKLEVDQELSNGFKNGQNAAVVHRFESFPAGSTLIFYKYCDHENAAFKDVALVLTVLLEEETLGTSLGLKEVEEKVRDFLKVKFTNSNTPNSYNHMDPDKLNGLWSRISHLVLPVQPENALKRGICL
Chain of Left-right determination factor 2 (Homo sapiens) (O00292 whole entry, looked up): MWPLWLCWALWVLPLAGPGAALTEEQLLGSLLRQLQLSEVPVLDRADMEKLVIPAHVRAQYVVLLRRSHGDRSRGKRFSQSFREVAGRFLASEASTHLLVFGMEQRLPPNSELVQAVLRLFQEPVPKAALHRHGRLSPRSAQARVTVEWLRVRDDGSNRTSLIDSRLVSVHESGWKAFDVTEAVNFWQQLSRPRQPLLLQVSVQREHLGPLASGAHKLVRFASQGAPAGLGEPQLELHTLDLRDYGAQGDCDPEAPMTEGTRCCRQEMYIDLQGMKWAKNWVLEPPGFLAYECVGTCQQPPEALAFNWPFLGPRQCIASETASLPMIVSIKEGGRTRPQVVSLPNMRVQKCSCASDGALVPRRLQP
Chain of Albumin (Bos taurus) (P02769 whole entry, looked up): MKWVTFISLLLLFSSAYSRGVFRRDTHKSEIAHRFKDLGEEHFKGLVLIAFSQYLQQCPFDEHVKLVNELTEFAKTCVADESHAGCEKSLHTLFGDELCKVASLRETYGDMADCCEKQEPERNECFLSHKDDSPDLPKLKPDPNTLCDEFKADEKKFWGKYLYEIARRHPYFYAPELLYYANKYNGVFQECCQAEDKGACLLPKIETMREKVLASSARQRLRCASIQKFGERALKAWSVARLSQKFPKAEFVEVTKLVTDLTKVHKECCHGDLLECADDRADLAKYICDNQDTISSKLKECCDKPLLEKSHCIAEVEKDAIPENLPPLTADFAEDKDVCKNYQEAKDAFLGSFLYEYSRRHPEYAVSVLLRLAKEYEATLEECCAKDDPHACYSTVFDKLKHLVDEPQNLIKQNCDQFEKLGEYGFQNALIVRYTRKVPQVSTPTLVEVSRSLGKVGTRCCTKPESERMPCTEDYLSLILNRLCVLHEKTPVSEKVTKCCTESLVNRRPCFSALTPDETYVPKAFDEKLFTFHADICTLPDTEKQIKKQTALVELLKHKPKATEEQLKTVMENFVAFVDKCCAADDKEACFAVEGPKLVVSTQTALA
Chain of Alpha-bungarotoxin (Bungarus multicinctus) (P60615 whole entry, looked up): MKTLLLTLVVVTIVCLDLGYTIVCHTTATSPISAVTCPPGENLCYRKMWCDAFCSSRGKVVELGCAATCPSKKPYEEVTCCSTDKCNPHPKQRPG
Chain of Concanavalin-A (Canavalia ensiformis) (P02866 whole entry, looked up): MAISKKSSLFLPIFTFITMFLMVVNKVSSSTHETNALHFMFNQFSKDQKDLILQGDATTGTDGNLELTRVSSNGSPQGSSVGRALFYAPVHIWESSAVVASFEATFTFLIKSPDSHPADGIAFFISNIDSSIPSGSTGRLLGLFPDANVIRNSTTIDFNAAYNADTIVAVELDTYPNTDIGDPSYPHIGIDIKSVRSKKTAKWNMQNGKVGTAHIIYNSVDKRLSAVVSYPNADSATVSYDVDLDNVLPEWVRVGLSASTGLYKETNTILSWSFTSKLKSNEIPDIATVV

Regarding `COc1cc2c(cc1O)C=[N+](Cc1cc3c(cc1Br)OCO3)CC2`, the composite z-score in test [1] was -0.411; in [3], -0.678; in test [4] it was -1.01; in test [5], -0.0978; in [6], -0.16; in [7], -0.16. The composite z-score in test [8] was -0.492; in [9] it was -0.479; in test [10], -2.64; with Albumin (Bos taurus), -0.71; in test [12], -0.185; in test [13], -0.126. Also, the composite z-score in [14] was 0.844; in [15], 0.0478; in test [16], 0.27; in the test with Sam68 (KHDRBS1) it was -0.54; in test [17] it was -0.139; in test [18] it was -1.27. This molecule yielded a z-score in test [2] of -0.537. Further, the composite Z-score in [11] was -0.402 (inactive).

With `COCCCNC(=O)[C@@]1(Sc2ccc(C)cc2)CC(=O)N(Cc2ccccc2Cl)[C@@H]1c1ccc(CO)cc1`, the composite z-score in test [1] was 1.36; in test [3] it was 0.585; in [4], 0.532; in [5], -0.184; in test [6], 0.0706; in test [7], 0.275. Besides, the composite z-score in [8] is -0.205; in test [9], 0.566; in [10], 1.25; in the test with Albumin (Bos taurus), 0.71; in [12] it was 0.132; in test [13], -0.14. Besides, the composite z-score in [14] turned out to be 0.718; in test [15], 1.35; in test [16], 0.203; in the test with Sam68 (KHDRBS1), 1.1; in test [17] it was 0.649; in test [18], 0.629. This molecule registered a z-score in [2] of -1.75. For the same molecule, in [11], the composite Z-score was -0.301 (inactive).

As for `Cc1c(NC(=O)/C(C#N)=C/c2cccc([N+](=O)[O-])c2)c(=O)n(-c2ccccc2)n1C`, the composite z-score is 0.785 in [1]; 0.285 in test [3]; 0.619 in test [4]; -0.249 in test [5]; -0.0819 in test [6]; -0.0793 in test [7]. Moreover, the composite z-score in [8] was -0.346; in test [9] it was 0.38; in test [10], 0.0071; with Albumin (Bos taurus), 0.48; in [12], 0.0934; in test [13], 0.993. Also, the composite z-score amounted to 0.792 in test [14]; 0.719 in [15]; 0.861 in [16]; 0.928 with Sam68 (KHDRBS1); 0.393 in test [17]; 0.456 in test [18]. Further, the z-score in test [2] was -1.44. Besides, in test [11], the composite Z-score is -0.449 (inactive).

On to `COc1ccc([Si](C)(C)[C@@H]2[C@@H](CCO)O[C@]3(C(=O)N(Cc4cccc(N5CCOC5=O)c4)c4ccccc43)[C@H]2C)cc1`, for which the composite z-score in test [1] was 0.542; in test [3], 0.133; in test [4], 1.37; in [5], 0.924; in test [6], -0.0704; in test [7], 0.0756. For the same molecule, the composite z-score was 0.36 in test [8]; 0.412 in test [9]; 1.32 in [10]; 0.757 with Albumin (Bos taurus); 0.326 in test [12]; -0.0907 in [13]. The composite z-score in [14] was 0.219; in [15], 0.531; in test [16], -0.231; in the test with Sam68 (KHDRBS1) it was 1.15; in test [17], -0.0408; in test [18], 1.12. In [2], this molecule showed a z-score of -4.17. In addition, the composite Z-score in test [11] is -0.295 (inactive).

In the case of `C=C(C)[C@@H]1CC=C(C(O)C2C=CC3C(=O)NC(=O)C3N2Nc2ccc(Cl)cc2Cl)CC1` (stereo not given in full), the composite z-score in test [1] was 0.762; in test [3], 0.216; in test [4], 2.19; in test [5] it was 1.21; in [6] it was 0.0328; in test [7], -0.0271. Also, the composite z-score in test [8] amounted to 1.61; in test [9], 0.584; in test [10] it was 2.26; with Albumin (Bos taurus), 1; in test [12], 0.0221; in [13] it was 0.0032. Besides, the composite z-score worked out at 0.708 in [14]; 2 in test [15]; 0.708 in test [16]; 1.31 in the test on Sam68 (KHDRBS1); 0.41 in [17]; 1.11 in [18]. The z-score in test [2] is -0.537. The composite Z-score in test [11] is 0.114 (inactive).

`[N-]=[N+]=Nc1ccccc1C[C@]1(C(=O)NCc2ccccc2)N=C(c2ccc(OCCCO)cc2)O[C@H]1c1ccccc1N=[N+]=[N-]`: the composite z-score in [1] was 1.42; in test [3], -0.366; in test [4] it was 1.99; in test [5] it was 0.177; in [6] it was 0.164; in test [7] it was 0.149. Also, the composite z-score is -0.237 in [8]; 1.02 in test [9]; 1.48 in [10]; 0.896 with Albumin (Bos taurus); 0.555 in test [12]; -0.0211 in test [13]. Moreover, the composite z-score is 0.676 in test [14]; 2.63 in test [15]; 0.458 in test [16]; 1.06 in the test with Sam68 (KHDRBS1); -0.124 in [17]; 1.13 in [18]. The z-score in test [2] is -2.34. The composite Z-score in [11] was 0.411 (inactive).

The values are drawn from PubChem BioAssay.
